Consider seven molecules from PubChem BioAssay.

Each structure is given as a SMILES string. Inconclusive results are not listed. The source made the active and inactive calls.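 The calls were made as follows, unless noted: active = compound raises insulin release from rat beta cells at 5 mM glucose, no numeric limit stated; inactive = the rest.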

The nature of test [1]: stimulators of insulin release from INS-1E, primary screen, cell-based, 5 mM glucose, NPC library (AID 1117329). The note with it: rat INS-1E insulin secretion, at 10 µM, stronger effect = higher value.
Test [2] is described as follows: growth inhibition of GSK3B-pretreated HCT116 cells – cell-based, CellTiter-Glo, 0.2 to 20 µM (AID 1117336;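 active = compounds lowering colon cancer cell viability after pretreatment blocking the GSK3B kinase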). The note with it: HCT116 viability after GSK3B inhibitor, at 20 µM, stronger effect = higher value.
Test [3] is described as follows: inhibition of endothelial tube formation, primary screen, imaging, VEGF stimulated, CD31 staining, tube area, NPC library (AID 1117340;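 active = compound that reduces growth-factor-driven endothelial tube area in a mixed cell culture, no cutoff stated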). Particulars: VEGF-stimulated ADSC/ECFC co-culture, at 10 µM, stronger effect = higher value.
Test [4] in a line: glucagon-like peptide 1 release enhancers, primary assay, NCI-H716 cell line, NPC library (AID 1117341;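 active = compound raises GLP1 secretion from the human gut endocrine cells, with no numeric limit stated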). Particulars: NCI-H716 cells, at 10 µM, stronger effect = higher value.
Test [5] in a line: HCT116 colon cancer cell growth inhibition, primary screen, CellTiter-Glo luminescence, NPC library (AID 1117342;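 active = compounds that lower survival of HCT116 colon cancer cells in the luminescence readout, no numeric limit stated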). The note with it: at 20 µM (top of the series).
Test [6] in a line: CellTiter-Glo luminescent readout of SW480 viability loss, NPC library primary (AID 1117343;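 active = compounds that lower viability of the colon cancer cells in the luminescence readout, with no numeric limit stated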). The note with it: CellTiter-Glo luminescence; at 20 µM (top of the series). (In ATP-based viability assays light output follows the ATP content of the culture.)
Test [7] in a line: decreased DLD-1 cellular survival, CellTiter-Glo luminescent readout, NPC compound collection, primary HTS (AID 1117346;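 active = compounds that lower survival of DLD-1 colon cancer cells in the luminescence readout, no cutoff given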). Particulars: DLD-1 viability, CellTiter-Glo luminescence; at 20 µM (top of the series).
The target in test [8] is 6-phosphogluconate dehydrogenase, decarboxylating (Homo sapiens) (UniProt P52209). In words: 6PGD enzyme inhibitors, primary screen, biochemical, human, recombinant enzyme, NADPH absorbance (AID 1159550;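 active = at least 20% inhibition of 6-phosphogluconate dehydrogenase activity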). The note with it: recombinant 6PGD, NADPH absorbance 341 nm; at 10 µM; stronger effect = higher value.
A short description of test [9]: differential killing of epithelial or mesenchymal cells, primary screen, imaging, PC-3E GFP, TEM4-18 mCherry, co-culture (AID 1345086;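 active = compounds killing one labelled cell type while sparing the other, by normalised counts and ratio limits, not self-fluorescent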;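 as to all read-outs here: cells exposed to compound for 72 h before imaging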;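 as to red/green cell ratio (normalised): normalised mesenchymal count divided by normalised epithelial count so high means epithelial killing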). Particulars: imaging cell counts, at 1 µM; for red/green cell ratio (normalised): actives lie on both sides, counts scaled to control wells, 1 = unselective.
Test [10] deals with Aerobactin synthetase IucA (Klebsiella pneumoniae). In words: IucA aerobactin synthetase inhibitors, biochemical, Tocris library, absorbance (AID 1345561; call rule not given here;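 also: 100% = enzyme without compound and 0% = no enzyme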). The note with it: purified IucA enzyme assay, absorbance (OD) read-out; stronger effect = lower value;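 tested at 8 µM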.
Test [11] is described as follows: growth inhibition of DIPG glioma cells, dose response, cell-based, SU-DIPG-XVII, MIPE5.0, CellTiter-Glo, qHTS (AID 1347060; cut-off not given, nearly all actives have AC50 up to about 26 µM). The note with it: SU-DIPG-XVII viability, CellTiter-Glo ATP luminescence.
A short description of test [12]: growth inhibition of DIPG glioma cells, dose response, cell-based, SU-DIPG-XIII, MIPE4.0, CellTiter-Glo, qHTS (AID 1347061; cut-off not given, nearly all actives have AC50 up to about 37 µM;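 also: cells exposed to compound for 48 hours before readout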). Particulars: SU-DIPG-XIII viability, CellTiter-Glo ATP luminescence.
Test [13] in a line: growth inhibition of DIPG glioma cells, dose response, cell-based, JHH-DIPG-1, MIPE4.0, CellTiter-Glo, qHTS (AID 1347062; cut-off not given, nearly all actives have AC50 up to about 27 µM). Particulars: JHH-DIPG-1 viability, CellTiter-Glo ATP luminescence.
Test [14] is described as follows: growth inhibition of DIPG glioma cells, dose response, cell-based, SU-DIPG-XIII, MIPE5.0, CellTiter-Glo, qHTS (AID 1347064; cut-off not given, nearly all actives have AC50 up to about 23 µM). Particulars: SU-DIPG-XIII viability, CellTiter-Glo ATP luminescence.
The mark [15] stands for this setting: measured here: epithelial PC-3E GFP cell survival.
[16] abbreviates: measured here: mesenchymal TEM4-18 mCherry cell survival.

Sequence of 6-phosphogluconate dehydrogenase, decarboxylating (Homo sapiens) (P52209 whole entry, looked up): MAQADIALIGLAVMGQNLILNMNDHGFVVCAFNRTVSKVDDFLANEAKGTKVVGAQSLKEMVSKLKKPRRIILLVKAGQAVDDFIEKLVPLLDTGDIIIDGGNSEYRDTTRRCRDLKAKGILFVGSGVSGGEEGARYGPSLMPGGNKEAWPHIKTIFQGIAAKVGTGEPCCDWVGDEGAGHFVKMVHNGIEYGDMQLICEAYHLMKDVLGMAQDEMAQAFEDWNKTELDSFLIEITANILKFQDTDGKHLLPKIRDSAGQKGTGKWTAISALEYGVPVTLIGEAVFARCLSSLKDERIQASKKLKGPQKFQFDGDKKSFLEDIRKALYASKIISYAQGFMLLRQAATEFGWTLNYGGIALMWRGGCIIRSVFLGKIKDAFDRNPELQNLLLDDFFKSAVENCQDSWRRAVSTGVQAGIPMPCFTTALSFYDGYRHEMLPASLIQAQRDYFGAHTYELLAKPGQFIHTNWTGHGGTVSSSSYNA

Broadly, the inhibition is the drop in the measured response relative to a control, in per cent. Consider `Oc1ccc(Cl)c2cccnc12`, for which the insulin secretion stimulation in test [1] was -2.1% (inactive). The viability decrease in test [2] is 57.1% (active). Besides, in test [3], the tube area decrease was 11.9% (inactive). For the same molecule, the GLP1 secretion stimulation in test [4] is -5.7% (inactive). Moreover, in test [5], the inhibition of viability is 32.7% (inactive). The viability decrease (inhibition) in test [6] was 84.4% (active); in test [7] it was 43.6% (inactive). In addition, in test [8], the inhibition was 10.3% (inactive). Moreover, the red/green cell ratio (normalised) in test [9] was 1.13 (inactive). Further, the normalised cell number in test [9] (setting [15]) was found to be 1.27; in [9] (setting [16]) it was 1.45.
Take `Nc1ccc(C(=O)O)cc1`: the insulin secretion stimulation in test [1] is -1% (inactive). The viability decrease in test [2] was 2.35% (inactive). In test [3], the tube area decrease was -16.4% (inactive). In addition, in test [4], the GLP1 secretion stimulation is 0.8% (inactive). Besides, the inhibition of viability in [5] is -6.1% (inactive). The viability decrease (inhibition) is 13.3% (inactive) in [6] and -4.7% (inactive) in test [7]. In addition, in test [8], the inhibition is 6.16% (inactive). Moreover, the red/green cell ratio (normalised) in test [9] was 1 (inactive). For the same molecule, the normalised cell number in [9] (setting [15]) and in test [9] (setting [16]) was 1.02 in each case.
Turning to `CCOC(=O)c1ccc(N)cc1`, in test [1], the insulin secretion stimulation was -1% (inactive). Also, the viability decrease in [2] was 5.65% (inactive). For the same molecule, the tube area decrease in test [3] was 4% (inactive). Besides, the GLP1 secretion stimulation in [4] is -0.6% (inactive). Moreover, the inhibition of viability in [5] was 7.6% (inactive). Further, the viability decrease (inhibition) in test [6] was 87.8% (active); in test [7], 18.2% (inactive). Besides, the inhibition in test [8] is -17.7% (inactive). In [9], the red/green cell ratio (normalised) was 1.23 (inactive). For the same molecule, the values for the normalised cell number in [9] (setting [15]) and in [9] (setting [16]) were 1.07 and 1.31, respectively.
With `CCCCNc1ccc(C(=O)OCCN(C)C)cc1`, the insulin secretion stimulation in test [1] is 0% (inactive). Also, the viability decrease in [2] was -26.9% (inactive). Moreover, the tube area decrease in test [3] is 9.8% (inactive). The GLP1 secretion stimulation in test [4] was 0.3% (inactive). Besides, the inhibition of viability in test [5] was 18% (inactive). For the same molecule, the viability decrease (inhibition) in [6] is 47% (inactive); in [7] it was 3.1% (inactive). For the same molecule, the inhibition in test [8] is -7.63% (inactive). Moreover, in [9], the red/green cell ratio (normalised) was 1.19 (inactive). Moreover, the values for the normalised cell number in test [9] (setting [15]) and in test [9] (setting [16]) were 1.07 and 1.27, respectively.
For orientation: remaining activity means the signal under treatment as a percentage of the control signal. For the molecule `COc1ccc2[nH]cc(CCNC(C)=O)c2c1`, the insulin secretion stimulation in test [1] is -2.5% (inactive). Further, in test [2], the viability decrease is -6.45% (inactive). For the same molecule, in [3], the tube area decrease is -3.4% (inactive). Moreover, in test [4], the GLP1 secretion stimulation is 4.5% (inactive). The inhibition of viability in test [5] is -6.9% (inactive). Also, the results for the viability decrease (inhibition) in [6] and in [7] were 20.8% (inactive) and 7.55% (inactive), respectively. Besides, the inhibition in test [8] is 6.51% (inactive). Moreover, in [9], the red/green cell ratio (normalised) was 1.02 (inactive). Further, the normalised cell number was determined as 0.84 in [9] (setting [15]) and 0.86 in [9] (setting [16]). Further, the remaining activity in [10] was 102% (inactive). The outcome in test [11], in test [12], in test [13] and in test [14] was inactive.
On to `CCOC(=O)NNc1nncc2ccccc12`, for which, in test [1], the insulin secretion stimulation is 3.7% (inactive). The viability decrease in test [2] was 0.3% (inactive). In test [3], the tube area decrease is -6.6% (inactive). Further, in test [4], the GLP1 secretion stimulation is -0.3% (inactive). The inhibition of viability in [5] is -0.97% (inactive). Besides, the values for the viability decrease (inhibition) in test [6] and in test [7] were 9.4% (inactive) and 6.7% (inactive), respectively. Further, in test [8], the inhibition was -20.7% (inactive). Moreover, the red/green cell ratio (normalised) in [9] was 0.96 (inactive). Moreover, the normalised cell number in test [9] (setting [15]) is 0.94; in [9] (setting [16]) it was 0.9.
Regarding `CC(=O)Oc1cccc(O)c1`, the insulin secretion stimulation in test [1] is 2.6% (inactive). Moreover, the viability decrease in test [2] is 0.4% (inactive). For the same molecule, in test [3], the tube area decrease is 20.9% (inactive). Further, in test [4], the GLP1 secretion stimulation is 1.4% (inactive). In test [5], the inhibition of viability was 3.03% (inactive). Also, the figures for the viability decrease (inhibition) in [6] and in test [7] were 29.4% (inactive) and -7.4% (inactive), respectively. In addition, the inhibition in test [8] was 8.3% (inactive). Besides, in test [9], the red/green cell ratio (normalised) was 1.21 (inactive). Also, the normalised cell number was determined as 1.1 in [9] (setting [15]) and 1.33 in test [9] (setting [16]).
